Measured values taken from the supplement of paper PMC4466140.

B1: unnamed (peptide)
chain: ALRRRLPVTRSKINW
B2: unnamed (peptide)
chain: RPKRRAPPPVPKKPS

target: CaNbp2; test: SPOT peptide array binding signal intensity (averaged, normalized) (arbitrary units (background-subtracted, floor 0; scale differs between SH3 domains)); higher = stronger binding of the SH3 domain to the peptide
Outline: (§1)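 E. coli BL21(DE3) was used to express GST-fused SH3 domains from four yeast species, which were then purified on glutathione Sepharose. These were incubated at 10 μg/ml in TBS-based blocking buffer overnight at 4°C on cellulose membranes carrying synthetic 15-mer peptides, in which cysteines were replaced by serines. Binding signal is the replicate average of normalized, background-subtracted spot intensity, in arbitrary units that differ between domains.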

Binder	SPOT peptide array binding signal intensity
B1	712
B2	3680

target: CaRvs167; test: as above
Outline: as §1

Binder	SPOT peptide array binding signal intensity
B1	48.5
B2	127

target: CaRvs167-3; test: as above
Outline: as §1

Binder	SPOT peptide array binding signal intensity
B1	197
B2	170

target: CaSho1; test: as above
Outline: as §1

Binder	SPOT peptide array binding signal intensity
B1	1180
B2	236

target: CaSla1-D1-D2; test: as above
Outline: as §1

Binder	SPOT peptide array binding signal intensity
B1	491
B2	3850

target: CaSla1-D3; test: as above
Outline: as §1

Binder	SPOT peptide array binding signal intensity
B1	11.5
B2	920

target: ScAbp1; test: as above
Outline: as §1

Binder	SPOT peptide array binding signal intensity
B1	59
B2	3840

target: ScBbc1; test: as above
Outline: as §1

Binder	SPOT peptide array binding signal intensity
B1	45.5
B2	835

target: ScBem1-D1; test: as above
Outline: as §1

Binder	SPOT peptide array binding signal intensity
B1	20
B2	69

target: ScBzz1-D1; test: as above
Outline: as §1

Binder	SPOT peptide array binding signal intensity
B1	23
B2	1610

target: ScBzz1-D2; test: as above
Outline: as §1

Binder	SPOT peptide array binding signal intensity
B1	27
B2	75.5

target: ScCyk3; test: as above
Outline: as §1

Binder	SPOT peptide array binding signal intensity
B1	160
B2	17.5

target: ScFus1; test: as above
Outline: as §1

Binder	SPOT peptide array binding signal intensity
B1	784
B2	42.5

target: ScHof1; test: as above
Outline: as §1

Binder	SPOT peptide array binding signal intensity
B1	2.5
B2	0.5

target: ScHse1; test: as above
Outline: as §1

Binder	SPOT peptide array binding signal intensity
B1	1800
B2	432

target: ScLsb1; test: as above
Outline: as §1

Binder	SPOT peptide array binding signal intensity
B1	26.8
B2	819

target: ScLsb2; test: as above
Outline: as §1

Binder	SPOT peptide array binding signal intensity
B1	15.5
B2	796

target: ScLsb3; test: as above
Outline: as §1

Binder	SPOT peptide array binding signal intensity
B1	658
B2	3720

target: ScLsb4; test: as above
Outline: as §1

Binder	SPOT peptide array binding signal intensity
B1	25
B2	95

target: ScMyo3; test: as above
Outline: as §1

Binder	SPOT peptide array binding signal intensity
B1	3.5
B2	705

target: ScMyo5; test: as above
Outline: as §1

Binder	SPOT peptide array binding signal intensity
B1	3.5
B2	471

target: ScNbp2; test: as above
Outline: as §1

Binder	SPOT peptide array binding signal intensity
B1	616
B2	5640

target: ScPex13; test: as above
Outline: as §1

Binder	SPOT peptide array binding signal intensity
B1	2.25
B2	482

target: ScRvs167; test: as above
Outline: as §1

Binder	SPOT peptide array binding signal intensity
B1	155
B2	1640

target: ScSho1; test: as above
Outline: as §1

Binder	SPOT peptide array binding signal intensity
B1	1460
B2	2030

target: ScSla1-D1-D2; test: as above
Outline: as §1

Binder	SPOT peptide array binding signal intensity
B1	713
B2	3510

target: ScSla1-D3; test: as above
Outline: as §1

Binder	SPOT peptide array binding signal intensity
B1	23
B2	896

target: SpAbp1-D1; test: as above
Outline: as §1

Binder	SPOT peptide array binding signal intensity
B1	794
B2	3020

target: SpBbc1; test: as above
Outline: as §1

Binder	SPOT peptide array binding signal intensity
B1	10
B2	115

target: SpBzz1-D1; test: as above
Outline: as §1

Binder	SPOT peptide array binding signal intensity
B1	381
B2	1740

target: SpBzz1-D2; test: as above
Outline: as §1

Binder	SPOT peptide array binding signal intensity
B1	0.5
B2	713

target: SpCyk3; test: as above
Outline: as §1

Binder	SPOT peptide array binding signal intensity
B1	69.5
B2	4

target: SpHof1; test: as above
Outline: as §1

Binder	SPOT peptide array binding signal intensity
B1	357
B2	374

target: SpHof1-2; test: as above
Outline: as §1

Binder	SPOT peptide array binding signal intensity
B1	80.8
B2	43.2

target: SpHof1-3; test: as above
Outline: as §1

Binder	SPOT peptide array binding signal intensity
B1	790
B2	972

target: SpHse1; test: as above
Outline: as §1

Binder	SPOT peptide array binding signal intensity
B1	766
B2	221

target: SpLsb1; test: as above
Outline: as §1

Binder	SPOT peptide array binding signal intensity
B1	16.2
B2	1830

target: SpLsb4; test: as above
Outline: as §1

Binder	SPOT peptide array binding signal intensity
B1	553
B2	925

target: SpMyo1; test: as above
Outline: as §1

Binder	SPOT peptide array binding signal intensity
B1	10.2
B2	687

target: SpNbp2; test: as above
Outline: as §1

Binder	SPOT peptide array binding signal intensity
B1	716
B2	173

target: SpPex13; test: as above
Outline: as §1

Binder	SPOT peptide array binding signal intensity
B1	23
B2	220

target: SpRvs167; test: as above
Outline: as §1

Binder	SPOT peptide array binding signal intensity
B1	72.5
B2	1300

target: SpSla1-D1-D2; test: as above
Outline: as §1

Binder	SPOT peptide array binding signal intensity
B1	≤ 0
B2	1490

target: SpSla1-D3; test: as above
Outline: as §1

Binder	SPOT peptide array binding signal intensity
B1	41.5
B2	2

target: AgAbp1; test: as above
Outline: as §1

Binder	SPOT peptide array binding signal intensity
B2	5860

target: AgBbc1; test: as above
Outline: as §1

Binder	SPOT peptide array binding signal intensity
B2	1090

target: AgBem1-D1; test: as above
Outline: as §1

Binder	SPOT peptide array binding signal intensity
B2	166

target: AgBzz1-D1; test: as above
Outline: as §1

Binder	SPOT peptide array binding signal intensity
B2	3720

target: AgBzz1-D2; test: as above
Outline: as §1

Binder	SPOT peptide array binding signal intensity
B2	825

target: AgCyk3; test: as above
Outline: as §1

Binder	SPOT peptide array binding signal intensity
B2	1

target: AgFus1; test: as above
Outline: as §1

Binder	SPOT peptide array binding signal intensity
B2	63.5

target: AgHof1; test: as above
Outline: as §1

Binder	SPOT peptide array binding signal intensity
B2	380

target: AgHse1; test: as above
Outline: as §1

Binder	SPOT peptide array binding signal intensity
B2	294

target: AgLsb1; test: as above
Outline: as §1

Binder	SPOT peptide array binding signal intensity
B2	1120

target: AgLsb4; test: as above
Outline: as §1

Binder	SPOT peptide array binding signal intensity
B2	313

target: AgMyo5; test: as above
Outline: as §1

Binder	SPOT peptide array binding signal intensity
B2	124

target: AgNbp2; test: as above
Outline: as §1

Binder	SPOT peptide array binding signal intensity
B2	4930

target: AgRvs167; test: as above
Outline: as §1

Binder	SPOT peptide array binding signal intensity
B2	191

target: AgSho1; test: as above
Outline: as §1

Binder	SPOT peptide array binding signal intensity
B2	650

target: AgSla1-D1-D2; test: as above
Outline: as §1

Binder	SPOT peptide array binding signal intensity
B2	274

target: AgSla1-D3; test: as above
Outline: as §1

Binder	SPOT peptide array binding signal intensity
B2	577

target: CaAbp1-D1; test: as above
Outline: as §1

Binder	SPOT peptide array binding signal intensity
B2	2320

target: CaAbp1-D2; test: as above
Outline: as §1

Binder	SPOT peptide array binding signal intensity
B2	4720

target: CaBbc1; test: as above
Outline: as §1

Binder	SPOT peptide array binding signal intensity
B2	1840

target: CaBem1-D1; test: as above
Outline: as §1

Binder	SPOT peptide array binding signal intensity
B2	78.5

target: CaBzz1-D1; test: as above
Outline: as §1

Binder	SPOT peptide array binding signal intensity
B2	7010

target: CaBzz1-D2; test: as above
Outline: as §1

Binder	SPOT peptide array binding signal intensity
B2	4680

target: CaCyk3; test: as above
Outline: as §1

Binder	SPOT peptide array binding signal intensity
B2	55

target: CaFus1; test: as above
Outline: as §1

Binder	SPOT peptide array binding signal intensity
B2	350

target: CaHof1; test: as above
Outline: as §1

Binder	SPOT peptide array binding signal intensity
B2	0.5

target: CaHse1; test: as above
Outline: as §1

Binder	SPOT peptide array binding signal intensity
B2	666

target: CaLsb1; test: as above
Outline: as §1

Binder	SPOT peptide array binding signal intensity
B2	≤ 0

target: CaLsb4; test: as above
Outline: as §1

Binder	SPOT peptide array binding signal intensity
B2	2700

target: CaMyo5; test: as above
Outline: as §1

Binder	SPOT peptide array binding signal intensity
B2	2.5
